# Shiga inhibitor: A qHTS for Small Molecule Inhibitors of Shiga Toxin | Vero cells, Shiga toxin protein synthesis inhibition reporter | inhibition, % at 38.7 µM | 290,000 tested, 9.2% active; in the data active = inhibition mostly above about 28%, no sharp cut-off; inactive = mostly below about 43%; note: 0% is about no effect
# Giardia FBPA inh: qHTS Assay for Inhibitors of Fructose-1,6-bisphosphate Aldolase from Giardia Lamblia; A8B2U2; purified Giardia FBPA; Potency, µM (doses to about 59.6 µM), for the others: at the top dose activity, negative = inhibition, actives largely listed as inhibitors; 290,000 tested, 0.71% active; note: potency is the fitted concentration of half-maximal effect; % is set by controls: 0 for no effect and ±100 for the full control effect; nearly all actives have a fitted effect of over 55% in size
#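 Giardia FBPA (40 nM reagent) was preincubated 10 min at RT with compound (up to 57.5 uM final), then substrate plus GAPDH/TPI/NAD/arsenate coupling system with diaphorase/resazurin was added; resorufin fluorescence (525/598 nm) was read after 20 min.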
# LmPK inhibitor: qHTS Assay for Inhibitors of Leishmania Mexicana Pyruvate Kinase (LmPK); 290,000 tested, 0.37% active; AID 1721, 2009; Q27686; purified LmPK, Kinase-Glo ATP luminescence, 1 h; Potency, µM (top dose mostly 57.5 µM), for inactives: at the top dose activity change, negative = inhibition, actives largely listed as inhibitors; note: potency is the fitted concentration of half-maximal effect; % is set by controls: 0 for no effect and ±100 for the full control effect
# Target sequence (Q27686 whole entry, looked up): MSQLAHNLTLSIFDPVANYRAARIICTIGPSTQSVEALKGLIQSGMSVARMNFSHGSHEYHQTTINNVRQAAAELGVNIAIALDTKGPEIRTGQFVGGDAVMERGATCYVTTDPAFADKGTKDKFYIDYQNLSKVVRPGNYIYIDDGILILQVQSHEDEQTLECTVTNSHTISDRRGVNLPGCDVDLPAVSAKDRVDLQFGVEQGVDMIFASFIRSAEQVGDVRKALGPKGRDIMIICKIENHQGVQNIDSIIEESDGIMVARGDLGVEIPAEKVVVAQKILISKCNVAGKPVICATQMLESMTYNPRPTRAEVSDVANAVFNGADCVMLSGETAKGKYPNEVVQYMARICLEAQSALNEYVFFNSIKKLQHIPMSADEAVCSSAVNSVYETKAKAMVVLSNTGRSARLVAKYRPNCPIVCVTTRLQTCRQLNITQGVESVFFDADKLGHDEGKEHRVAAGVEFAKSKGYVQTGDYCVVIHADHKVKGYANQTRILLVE
#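 Purified LmPK (0.1 nM) converted ADP (0.1 mM) to ATP with PEP (0.5 mM) in imidazole buffer pH 7.2 with KCl and MgCl2, 1 h at room temperature. ATP was read by Kinase-Glo luminescence; data normalized to uninhibited and no-enzyme controls.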
# TbPYK inhibitor: qHTS of Trypanosoma Brucei Inhibitors | pyruvate kinase (Trypanosoma brucei), Q57TT1 | TbPYK enzyme, Kinase-Glo Plus ATP luminescence, 45 min | Potency, µM (top dose mostly 76.8 µM), without a hit: at the highest dose activity, negative = inhibition, most hits filed as inhibitors | 410,000 tested, 0.12% active | AID 624173, 2012; note: potency is the fitted concentration of half-maximal effect; % is set by controls: 0 for no effect and ±100 for the full control effect; nearly all actives have a fitted effect of over 50% in size
#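 TbPYK + substrate in 50 mM TEA pH 7.2, 100 mM KCl, 10 mM MgCl2, 0.05% BSA, 0.01% Tween-20; cpd pinned; ADP 130 uM final; 45 min RT; Kinase-Glo Plus 10 min; luminescence endpoint.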
# CHX counter: Cycloheximide Counterscreen for Small Molecule Inhibitors of Shiga Toxin. 300,000 tested, 12% active. cell reporter, cycloheximide protein synthesis inhibition counterscreen. max response, %; in the data active = max response mostly above about 13%, no sharp cut-off; inactive = mostly below about 14%; note: read at 38.3 µM for the half of the compounds with a filed dose; 0% is about no effect
# RE007 growth inh: qHTS Assay for Inhibitors of the HIV-1 protein Vpr; AID 651644, 2012; 360,000 tested, 0.21% active; Potency, µM (titrated, usually from 92.2 µM), for inactives: at the highest dose activity change, negative = less growth, hits mostly inhibitors; S. pombe RE007 Vpr strain, BacTiter-Glo ATP luminescence, 24 h; active = well fitted falling curve with a large enough effect; inconclusive = small, poorly fitted or top-dose-only effect; inactive = no such curve, though single readings can be large or run the other way; note: potency is the fitted concentration of half-maximal effect; % is set by controls: 0 for no effect and ±100 for the full control effect; nearly all actives have a fitted effect of over 50% in size
#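 Fission yeast RE007 carrying one integrated HIV-1 vpr copy, seeded at OD 0.01 in PMG+AL medium with 23 nL pinned compound. Grown 24 h at 30 degrees; viability read by BacTiter-Glo luminescence after 5 min.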
# Starred values were filed as active, the others as inactive; ? = inconclusive; · = no result shown; [ ] = remark or other dose. The entries come from a sample that favours hits as a whole. Unless noted, calls come from the whole dose curve; as a rule, active = well fitted curve in the direction sought with a large enough effect; inconclusive = small, poorly fitted or top-dose-only effect, or another doubt; inactive = no such curve, though single readings can be large; an effect the other way counts as inactive or inconclusive.
SMILES,Shiga inhibitor,Giardia FBPA inh,LmPK inhibitor,TbPYK inhibitor,CHX counter,RE007 growth inh
O=C(O)Cc1ccc(NC(=O)Nc2ccc3c(c2)OCO3)cc1,47*,2%,0%,1%,35*,-5%
CNC(=O)c1ccsc1NC(=O)c1coc2ccccc2c1=O,-5,-7%,-5%,-13%,2,5%
CCCCc1ccc(Nc2nc(CCC)cc(=O)[nH]2)cc1,-10,-4%,1%,1%,-1,4%
O=C(/C(C=Nc1ccc(F)cc1)=C(/O)c1ccco1)C(F)(F)F,62*,2%,-11%,-5%,60*,-8%
COc1ccccc1N=c1oc2c(OC)cccc2cc1C(=O)NCc1ccco1,115*,2%,4%,3%,48*,4%
Cc1sc2c(c1C)c(=O)n(-c1ccccc1)c(=O)n2CC(=O)c1ccc(Cl)cc1,·,·,·,-2%,·,·
O=C(c1cc(COc2ccc(F)cc2F)on1)N1CC2C[C@@H]3CC1C[C@H](C2)C3,115*,1%,-4%,-3%,43*,2%
COc1cccc(-c2ncc3ccccc3c2COC(=O)c2ccc(F)cc2)c1,·,·,·,-4%,·,0%
CCC(=O)NCc1nc2ccccc2n1Cc1ccccc1,·,·,·,4%,·,·
Cc1cccc(C(=O)Nc2cccc(C(=O)N/N=C/c3ccccn3)c2)c1,19,6%,-10%,-7%,13*,32%
CC(C)c1nnc(NC(=O)c2ccc3ccccc3c2)s1,108*,·,-2%,-6%,51*,-3%
C/C(=N/NC(=O)c1cccc(N2CCCC2=O)c1)c1ccc(Br)cc1,8,4%,-10%,3%,-2,1%
O=C(Nc1ccc(N2CCOCC2)c(Cl)c1)c1ccc(F)cc1,18*,-3%,-4%,-5%,31*,0%
Cc1ccc(CCC(=O)Nc2ccc(C#N)cc2)o1,0,·,-10%,1%,-8,4%
Clc1c(-c2nnc3n2CCC3)sc2ccccc12,50,10%,0%,6%,15*,?
Cc1ccc(NC(=O)c2ccc(NCCN)c([N+](=O)[O-])c2)cc1,33*,5%,0%,2%,20*,-17%
Nn1c(SCc2ccccc2)nc2ccccc21,69*,·,-9%,-3%,69*,-1%
Cc1ccc(NC(=O)CN(C)S(=O)(=O)c2cccs2)c(Br)c1,84*,7%,2%,0%,36*,9%
Cc1ccc(-c2nnc(-c3cccc(NC(=O)c4cccs4)c3)o2)cc1,39*,6%,4%,3%,11,0%
CCOC(=O)c1ccc(NC(=O)CN2CCN(C(=O)C3CCCO3)CC2)cc1 (stereo unspecified),-4,-2%,-4%,-9%,-2,8%
CCc1ccc(C(=O)Nc2cc(C)ccc2F)s1,105*,-23%,-16%,3%,70*,-3%
CCN(C(=O)c1oc2ccc(S(=O)(=O)N3CCCCCC3)cc2c1C)c1ccccc1,·,·,·,2%,·,·
O=C(C1CCC(Cn2c(=O)c3sccc3n(Cc3cccc(F)c3)c2=O)CC1)N1CCCCC1 (stereo unspecified),·,·,·,4%,·,·
Cc1ccc(C(=O)CCNc2cccc(Br)c2)o1,32,0%,8%,-14%,16,?
Oc1[nH]c2ccccc2c1N=Nc1nc2ccccc2s1,49*,3%,-10%,4%,35*,-1%
SMILES,Shiga inhibitor,Giardia FBPA inh,LmPK inhibitor,TbPYK inhibitor,CHX counter,RE007 growth inh
CCc1ccc([C@@H]2CC=C(C(=O)O)[C@H](c3ccccc3F)N2S(=O)(=O)c2ccc(C)cc2)cc1,·,·,·,-1%,·,5%
O=C(Nc1ccc(Nc2ccccc2)cc1)c1ccc(F)cc1,33*,5%,1%,4%,36*,·
O=C(/C=C/C(=O)N1CCc2ccccc2C1)N1CCc2ccccc2C1,23,-6%,6%,1%,-1,·
COc1ccccc1NC(=O)c1oc2ccccc2c1NC(=O)Cc1ccccc1,·,·,·,-17%,·,·
COC(=O)c1sccc1OCc1cccc(OC)c1,38,0%,11%,-2%,20,-18%
O=C(c1cc(-c2cccc(O)c2)on1)N1CCCC1,62*,-16%,-11%,-6%,37*,-12%
CC(C)(C)C(=O)N1CCN(c2ccc(NC(=O)c3ccco3)cc2)CC1,10,·,-1%,-5%,-2,-10%
Cc1nn(-c2ccccc2)c(Cl)c1C(=O)NC1CCCCC1,8,1%,3%,-8%,15*,2%
NC(=O)C1CCN(Cc2ccc(OCc3ccccc3)cc2)CC1,54*,?,3%,-3%,25*,4%
O=C(Cc1ccccc1)Nc1ccc(NC(=O)C2CCCCC2)nc1,4,-2%,5%,3%,-3,0%
CC(C)(C)c1ccc(O)c(N=Cc2c(O)ccc3ccccc23)c1,9,-2%,1%,-13%,4,-1%
Cc1ccc(NC(=O)c2ccccc2Br)c(C(=O)c2ccccc2)c1,·,·,·,4%,·,·
Cc1ccc(S(=O)(=O)CCC(=O)NCCN2C(=O)S/C(=C/c3ccc(F)cc3)C2=O)cc1,-1,-2%,-1%,-1%,16*,?
COC(=O)c1cc(-c2ccc(Br)cc2)on1,-2,9%,-4%,-3%,-3,-22%
O=C(CSc1nccn1-c1cccc(Cl)c1)Nc1cccc2ccccc12,·,·,·,-9%,·,·
c1ccc(Nc2nc(-c3ccccc3)nc3ccccc23)cc1,·,3%,10%,-1%,-3,-26%
CC1(C)c2ccccc2N2CC(=O)N[C@@]21/C=C/C=C/c1ccccc1,-8,-6%,7%,-7%,1,9%
O=C(/C=C\c1ccccc1)Oc1cccc2cccnc12,26,?,-2%,6%,21*,?
O=C(NC1=NCCS1)c1ccc(Cl)c(S(=O)(=O)N2CCCCCC2)c1,35,4%,2%,0%,18*,-6%
COC(=O)c1[nH]c2ccc(F)cc2c1NC(=O)Nc1ccc(OC)cc1,-3,10%,3%,-11%,-1,-23%
O=C(Nc1cccc2c1C(=O)NC2=O)c1ccccc1[N+](=O)[O-],-1,3%,7%,-6%,-2,2%
